# Data published in PubChem BioAssay (NCI).
# Compounds without any hit were thinned out: in the full panel of roughly 79,000, 15% have a hit. A number with no mark means an inactive call. The source made the active and inactive calls. Rule as the data show it: active = growth inhibition above about 70%; inactive = the rest.
# Assay: NCI Yeast Anticancer Drug Screen. Data for the sgs1 mgt1 strain (AID 161);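 also: 0% = growth of cultures given vehicle only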
# Conditions: S. cerevisiae sgs1 mgt1 strain, at 50.0 µM (retest, dose inferred, filed as 5.0), hits give high values
# Method in brief: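 Read-out: growth inhibition vs vehicle controls. Cells: mutant yeast strain deficient in DNA damage repair.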
row,SMILES,growth inhibition
1,COc1ccc(Cc2nc3ccccc3s2)cc1OC,99% (active)
2,CN(NC(=O)c1cccs1)C1=NCCCN1,76% (active)
3,Cc1cccc2c1C(=O)N(CC[P+](c1ccccc1)(c1ccccc1)c1ccccc1)C2=O,93% (active)
4,CCc1cc2c(cc1O)CC[C@@H]1[C@@H]2CC[C@]2(C)[C@@H](O)CC[C@@H]12,96% (active)
5,C[n+]1c2ccc(Cl)cc2nc2cc(-c3ccccc3)ccc21,99% (active)
6,CCOC1(c2ccccc2)c2ccccc2S(=O)(=O)N1C (stereo not given),33%
7,CCN(CC)CCNc1ccc(C)c2sc3ccc(OC)cc3c(=O)c12,98% (active)
8,Cc1nc2c(cnn2-c2ccccc2)c(=O)o1,-62%
9,O=C1C=CC(=O)N1c1ccccc1 (tested in a mixture with another compound),39%
10,COc1cccc(=O)cc1,83% (active)
11,CCN(CC)CCCC(=O)Nc1cc(OC)cc2cccnc12,1%
12,COc1ccc(C2SCC(=O)N2c2ccc(-c3ccc(-n4c(-c5ccccc5)nc5ccccc5c4=O)cc3)cc2)cc1 (stereo not given),57%
13,CC(=O)OC(C#N)CC(C)(C)/[N+]([O-])=[N+](\[O-])C(C)(C)CC(C#N)OC(C)=O (stereo not given),97% (active)
14,CCCCCc1[nH]nc(C(=O)OC)c1N=NN1CCOCC1,99% (active)
15,Clc1ccc(C(c2ccc(Cl)cc2)c2cncnc2)cc1,95% (active)
16,CC1=C(C(=O)Nc2cccc(Cl)c2)C(c2ccc([N+](=O)[O-])cc2)C(C(=O)Nc2cccc(Cl)c2)=C(C)N1,34%
17,NC1=NC(c2ccccc2)CC(c2cc(Cl)cc(Br)c2O)=N1 (stereo not given),42%
18,CC(NNC(=S)NCc1ccccc1)c1cc2ccccc2cn1 (stereo not given),91% (active)
19,C=CCOC(=O)CC(O)C(=O)OCC=C (stereo not given),3%
20,OC(C(=Nc1ccccc1)c1ccccc1)c1ccccc1 (stereo not given),98% (active)
21,O=C(Nc1ccccc1-c1nn(CN2CCNCC2)c(=S)n(CN2CCNCC2)c1=O)C(F)(F)F,13%
22,CCN(CC)CCOc1c(I)cc(I)cc1I,99% (active)
23,CCN(CC)CC(O)c1ccnc2c(O)cccc12 (stereo not given),33%
24,O=[N+]([O-])c1ccc(-c2nc(/C=N/N3CCCCC3)cs2)o1,76% (active)
25,O=C(CCn1[nH]c(=O)c(Cl)c(Cl)c1=O)NNc1ccc([N+](=O)[O-])cc1[N+](=O)[O-],18%
26,COc1ccc(-c2c(CO)cc(OC)c(OC)c2OC)c(CO)c1,22%
27,CCCCCCCCNc1ccc(Cl)cc1,97% (active)
28,COc1ccc(C(=O)Nc2ccccc2[N+](=O)[O-])cc1,-11%
29,CC(=O)CC(C)=NCCN=C(C)CC(C)=O.[Pd],96% (active)
30,Cc1cc2oc3c(ccc(=O)n3C)c(=O)c2c(C)c1Cl,21%
